The text below walks through data of publication PMC7862700, “An all-to-all approach to the identification of sequence-specific readers for epigenetic DNA modifications on cytosine”.

What all share (assay): DAPPL (digital affinity profiling via proximity ligation, sequencing); 10 mM Tris-HCl pH 7.5, 50 mM NaCl, 1 mM DTT, 4% glycerol, room temperature, 30 min; GST-TFs on glutathione beads, 16-mer random dsDNA library, 0.1% formaldehyde crosslink after washing; high values mean tight binding
For test [1], the target named is T1, FLI1 (Homo sapiens, UniProt Q01543 1-452).
T1 sequence: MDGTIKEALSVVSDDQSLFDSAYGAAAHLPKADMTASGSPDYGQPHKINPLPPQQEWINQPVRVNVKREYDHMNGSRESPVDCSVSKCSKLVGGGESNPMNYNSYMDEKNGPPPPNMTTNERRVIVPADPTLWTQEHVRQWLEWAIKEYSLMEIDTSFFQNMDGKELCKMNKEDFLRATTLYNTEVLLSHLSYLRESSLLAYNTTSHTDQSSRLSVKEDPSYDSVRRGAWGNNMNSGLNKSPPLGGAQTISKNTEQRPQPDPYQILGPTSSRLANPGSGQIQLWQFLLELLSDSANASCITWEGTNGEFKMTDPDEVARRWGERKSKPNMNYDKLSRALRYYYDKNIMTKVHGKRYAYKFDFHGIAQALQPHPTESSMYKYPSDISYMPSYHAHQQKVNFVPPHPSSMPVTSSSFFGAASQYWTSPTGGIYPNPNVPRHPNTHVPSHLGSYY
The settings on record: protein: recombinant; tags: N-terminal GST; dsDNA, one strand shown. Summed up: (§1)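 Beads coated with glutathione captured GST-fused human transcription factors that had been expressed in yeast, and the factors were then given DNA barcodes and pooled with a tag-only sample. The pools were incubated with 200 nmole of a random double-stranded 16-mer DNA library in Tris/NaCl/DTT/glycerol buffer for 30 min at room temperature, washed, crosslinked with 0.1% formaldehyde and proximity-ligated with BsaI/T4 ligase at 37 °C for 1 h. PCR amplification and Illumina NextSeq500 sequencing came last. Binding signal is each hexamer's read frequency for a factor divided by its frequency for the tag-only sample.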

Test [2] has as its target T2, ELK1 (Homo sapiens, UniProt P19419 1-428).
T2 sequence: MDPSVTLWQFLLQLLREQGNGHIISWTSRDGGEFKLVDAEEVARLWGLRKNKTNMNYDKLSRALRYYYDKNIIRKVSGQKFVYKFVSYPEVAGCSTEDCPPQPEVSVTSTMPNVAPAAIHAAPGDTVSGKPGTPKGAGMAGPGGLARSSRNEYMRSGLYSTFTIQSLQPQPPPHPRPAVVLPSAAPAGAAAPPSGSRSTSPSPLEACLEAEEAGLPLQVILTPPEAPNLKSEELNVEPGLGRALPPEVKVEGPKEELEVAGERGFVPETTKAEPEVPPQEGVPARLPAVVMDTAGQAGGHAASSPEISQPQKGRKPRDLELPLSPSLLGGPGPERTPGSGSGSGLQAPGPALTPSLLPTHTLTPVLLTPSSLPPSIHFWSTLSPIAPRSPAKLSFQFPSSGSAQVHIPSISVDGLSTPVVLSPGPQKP
The settings on record: protein: recombinant; tags: N-terminal GST; dsDNA, one strand shown. Summed up:
as §1

Test [3] concerns the target T3, GABPA (Homo sapiens, UniProt Q06546 1-454).
T3 sequence: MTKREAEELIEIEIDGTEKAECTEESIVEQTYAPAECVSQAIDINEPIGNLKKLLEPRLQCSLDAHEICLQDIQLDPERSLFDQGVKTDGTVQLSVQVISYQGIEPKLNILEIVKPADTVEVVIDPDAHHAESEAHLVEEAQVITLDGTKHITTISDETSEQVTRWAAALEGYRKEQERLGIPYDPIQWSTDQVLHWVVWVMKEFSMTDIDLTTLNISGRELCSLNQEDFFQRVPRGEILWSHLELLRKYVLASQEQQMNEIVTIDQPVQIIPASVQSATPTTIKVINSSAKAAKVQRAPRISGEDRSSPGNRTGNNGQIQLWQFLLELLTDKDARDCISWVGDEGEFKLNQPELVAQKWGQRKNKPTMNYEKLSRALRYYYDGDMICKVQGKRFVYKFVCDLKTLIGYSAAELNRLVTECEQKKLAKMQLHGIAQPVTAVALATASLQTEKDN
The note with it: protein: recombinant; tags: N-terminal GST; dsDNA, one strand shown. The essentials:
as §1

Test [4] has as its target T4, ERG (Homo sapiens, UniProt P11308 1-479).
T4 sequence: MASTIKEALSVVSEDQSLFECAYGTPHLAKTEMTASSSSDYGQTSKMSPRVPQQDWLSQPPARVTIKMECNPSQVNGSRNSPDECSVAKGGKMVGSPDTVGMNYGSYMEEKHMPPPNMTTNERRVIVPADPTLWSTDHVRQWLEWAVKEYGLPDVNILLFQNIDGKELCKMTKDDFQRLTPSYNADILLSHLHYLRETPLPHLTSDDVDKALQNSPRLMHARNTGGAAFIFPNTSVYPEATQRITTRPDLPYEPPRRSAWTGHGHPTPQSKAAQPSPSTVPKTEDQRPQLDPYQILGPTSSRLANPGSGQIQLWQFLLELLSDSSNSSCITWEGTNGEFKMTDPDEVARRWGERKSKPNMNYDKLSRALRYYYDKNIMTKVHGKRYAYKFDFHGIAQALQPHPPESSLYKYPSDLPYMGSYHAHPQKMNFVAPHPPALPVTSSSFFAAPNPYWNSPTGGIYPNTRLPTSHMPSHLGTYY
The settings on record: protein: recombinant; tags: N-terminal GST; dsDNA, one strand shown. Summed up: as §1

The target of test [5] is ELF1 (Homo sapiens, UniProt P32519 1-619). The note with it: protein: recombinant; tags: N-terminal GST; dsDNA, one strand shown. Summed up:
as §1

Test [6] addresses T5, EHF (Homo sapiens, UniProt Q9NZC4 1-300).
T5 sequence: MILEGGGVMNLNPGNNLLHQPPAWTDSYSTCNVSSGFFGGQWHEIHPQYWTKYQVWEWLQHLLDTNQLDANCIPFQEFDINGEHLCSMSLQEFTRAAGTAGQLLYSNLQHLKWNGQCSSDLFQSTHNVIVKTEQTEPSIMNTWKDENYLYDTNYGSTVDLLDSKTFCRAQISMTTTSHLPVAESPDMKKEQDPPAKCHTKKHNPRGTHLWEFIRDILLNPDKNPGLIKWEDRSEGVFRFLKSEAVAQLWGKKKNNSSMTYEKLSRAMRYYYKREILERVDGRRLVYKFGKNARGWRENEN
The settings on record: protein: recombinant; tags: N-terminal GST; dsDNA, one strand shown. Summed up:
as §1

For test [7], the target named is SPI1 (Homo sapiens, UniProt P17947 1-270). The settings on record: protein: recombinant; tags: N-terminal GST; dsDNA, one strand shown. Summed up: as §1
Test [8] deals with SPIB (Homo sapiens, UniProt Q01892 1-262). The settings on record: protein: recombinant; tags: N-terminal GST; dsDNA, one strand shown. Summed up:
as §1

The target of test [9] is T6, ELK3 (Homo sapiens, UniProt P41970 1-407).
T6 sequence: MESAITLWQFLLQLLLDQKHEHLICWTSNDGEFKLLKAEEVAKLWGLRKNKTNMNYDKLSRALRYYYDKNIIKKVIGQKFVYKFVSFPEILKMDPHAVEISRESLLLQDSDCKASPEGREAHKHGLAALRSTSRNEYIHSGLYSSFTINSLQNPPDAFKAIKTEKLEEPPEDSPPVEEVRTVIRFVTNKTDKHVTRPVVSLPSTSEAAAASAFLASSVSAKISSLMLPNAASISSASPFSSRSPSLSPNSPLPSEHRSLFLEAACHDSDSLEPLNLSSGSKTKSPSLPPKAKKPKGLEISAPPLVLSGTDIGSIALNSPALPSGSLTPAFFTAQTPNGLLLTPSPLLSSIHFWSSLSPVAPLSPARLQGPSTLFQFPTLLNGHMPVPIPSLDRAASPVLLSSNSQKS
The settings on record: protein: recombinant; tags: N-terminal GST; dsDNA, one strand shown. The essentials:
as §1

The target in test [10] is T7, FEV (Homo sapiens, UniProt Q99581 1-238).
T7 sequence: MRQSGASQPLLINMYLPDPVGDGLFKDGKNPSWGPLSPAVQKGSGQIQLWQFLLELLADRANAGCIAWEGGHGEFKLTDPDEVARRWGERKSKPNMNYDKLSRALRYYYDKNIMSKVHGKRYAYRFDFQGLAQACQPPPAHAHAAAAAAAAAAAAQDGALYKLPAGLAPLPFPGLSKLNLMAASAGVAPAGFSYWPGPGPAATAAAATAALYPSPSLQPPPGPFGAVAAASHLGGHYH
The settings on record: protein: recombinant; tags: N-terminal GST; dsDNA, one strand shown. The essentials:
as §1

Test [11] has as its target ETV5 (Homo sapiens, UniProt P41161 1-510). The settings on record: protein: recombinant; tags: N-terminal GST; dsDNA, one strand shown. The essentials: as §1
Test [12] addresses HSF1 (Homo sapiens, UniProt Q00613 1-529). The settings on record: protein: recombinant; tags: N-terminal GST; chain copies: 3; dsDNA, one strand shown. The essentials:
as §1

The target of test [13] is T8, SPIC (Homo sapiens, UniProt Q8N5J4 1-248).
T8 sequence: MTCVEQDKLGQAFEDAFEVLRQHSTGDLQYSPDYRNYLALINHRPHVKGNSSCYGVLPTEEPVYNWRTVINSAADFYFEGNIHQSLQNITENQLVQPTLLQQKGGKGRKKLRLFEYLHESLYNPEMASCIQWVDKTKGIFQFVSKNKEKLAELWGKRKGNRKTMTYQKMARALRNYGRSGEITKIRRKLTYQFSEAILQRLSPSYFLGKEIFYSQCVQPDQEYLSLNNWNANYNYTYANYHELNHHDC
The note with it: protein: recombinant; tags: N-terminal GST; dsDNA, one strand shown. The essentials:
as §1

Test [14] deals with ELF4 (Homo sapiens, UniProt Q99607 1-663). The note with it: protein: recombinant; tags: N-terminal GST; dsDNA, one strand shown. Summed up: as §1
ELF4, sequence (Q99607 whole entry): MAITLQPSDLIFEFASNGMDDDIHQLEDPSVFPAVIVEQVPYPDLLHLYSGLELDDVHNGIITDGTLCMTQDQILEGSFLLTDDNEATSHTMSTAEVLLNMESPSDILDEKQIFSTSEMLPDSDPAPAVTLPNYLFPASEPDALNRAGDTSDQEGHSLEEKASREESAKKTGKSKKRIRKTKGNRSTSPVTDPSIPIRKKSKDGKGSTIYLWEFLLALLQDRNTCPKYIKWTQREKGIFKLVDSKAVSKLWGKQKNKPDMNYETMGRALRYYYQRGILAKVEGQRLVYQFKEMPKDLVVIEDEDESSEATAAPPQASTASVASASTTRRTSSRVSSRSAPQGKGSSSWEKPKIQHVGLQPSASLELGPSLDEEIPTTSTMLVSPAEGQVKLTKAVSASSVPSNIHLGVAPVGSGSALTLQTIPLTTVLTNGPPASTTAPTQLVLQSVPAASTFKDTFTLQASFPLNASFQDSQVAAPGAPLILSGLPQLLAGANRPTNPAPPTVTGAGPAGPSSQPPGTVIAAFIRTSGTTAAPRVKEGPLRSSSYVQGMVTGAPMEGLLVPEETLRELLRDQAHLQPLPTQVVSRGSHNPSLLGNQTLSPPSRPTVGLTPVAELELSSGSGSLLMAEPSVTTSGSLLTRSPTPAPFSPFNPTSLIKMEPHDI
The target of test [15] is T9, ELK4 (Homo sapiens, UniProt P28324-2 1-405).
T9 sequence: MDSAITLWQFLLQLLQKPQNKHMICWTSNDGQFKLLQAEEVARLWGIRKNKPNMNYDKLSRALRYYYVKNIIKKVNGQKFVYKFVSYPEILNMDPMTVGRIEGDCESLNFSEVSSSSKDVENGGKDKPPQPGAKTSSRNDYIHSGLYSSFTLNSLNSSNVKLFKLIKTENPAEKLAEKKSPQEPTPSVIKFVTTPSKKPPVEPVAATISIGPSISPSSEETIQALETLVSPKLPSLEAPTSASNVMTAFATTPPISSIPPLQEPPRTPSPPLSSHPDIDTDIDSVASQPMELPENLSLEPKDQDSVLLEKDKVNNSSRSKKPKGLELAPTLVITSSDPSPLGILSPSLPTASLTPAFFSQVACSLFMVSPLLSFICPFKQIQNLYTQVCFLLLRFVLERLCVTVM
The note with it: protein: recombinant; tags: N-terminal GST; dsDNA, one strand shown. Summed up: as §1

Test [16] has as its target CRX (Homo sapiens, UniProt O43186 1-299). The note with it: protein: recombinant; tags: N-terminal GST; dsDNA, one strand shown. The essentials:
as §1

The target in test [17] is ETV1 (Homo sapiens, UniProt P50549 1-477). The settings on record: protein: recombinant; tags: N-terminal GST; dsDNA, one strand shown. The essentials:
as §1

SPIB, sequence (Q01892 whole entry): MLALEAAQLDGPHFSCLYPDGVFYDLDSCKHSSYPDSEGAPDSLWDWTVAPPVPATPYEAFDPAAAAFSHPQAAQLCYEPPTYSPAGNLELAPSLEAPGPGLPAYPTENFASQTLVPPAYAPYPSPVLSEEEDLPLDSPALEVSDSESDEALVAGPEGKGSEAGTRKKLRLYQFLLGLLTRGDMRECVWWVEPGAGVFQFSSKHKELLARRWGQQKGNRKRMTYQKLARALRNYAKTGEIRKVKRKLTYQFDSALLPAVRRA
ETV1, sequence (P50549 whole entry): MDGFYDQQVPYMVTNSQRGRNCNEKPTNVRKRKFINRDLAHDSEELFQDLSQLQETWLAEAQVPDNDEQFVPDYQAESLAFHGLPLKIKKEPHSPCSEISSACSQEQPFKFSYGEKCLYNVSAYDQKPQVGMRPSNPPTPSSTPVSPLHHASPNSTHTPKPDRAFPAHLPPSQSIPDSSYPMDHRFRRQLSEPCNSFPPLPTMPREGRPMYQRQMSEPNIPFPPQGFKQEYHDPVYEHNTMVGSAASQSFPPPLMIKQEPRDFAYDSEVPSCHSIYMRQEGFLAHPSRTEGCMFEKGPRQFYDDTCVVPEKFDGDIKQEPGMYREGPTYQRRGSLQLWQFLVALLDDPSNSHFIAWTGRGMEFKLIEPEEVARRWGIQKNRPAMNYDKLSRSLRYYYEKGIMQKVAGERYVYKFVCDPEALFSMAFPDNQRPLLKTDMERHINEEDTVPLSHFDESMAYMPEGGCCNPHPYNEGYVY
ELF1, sequence (P32519 whole entry): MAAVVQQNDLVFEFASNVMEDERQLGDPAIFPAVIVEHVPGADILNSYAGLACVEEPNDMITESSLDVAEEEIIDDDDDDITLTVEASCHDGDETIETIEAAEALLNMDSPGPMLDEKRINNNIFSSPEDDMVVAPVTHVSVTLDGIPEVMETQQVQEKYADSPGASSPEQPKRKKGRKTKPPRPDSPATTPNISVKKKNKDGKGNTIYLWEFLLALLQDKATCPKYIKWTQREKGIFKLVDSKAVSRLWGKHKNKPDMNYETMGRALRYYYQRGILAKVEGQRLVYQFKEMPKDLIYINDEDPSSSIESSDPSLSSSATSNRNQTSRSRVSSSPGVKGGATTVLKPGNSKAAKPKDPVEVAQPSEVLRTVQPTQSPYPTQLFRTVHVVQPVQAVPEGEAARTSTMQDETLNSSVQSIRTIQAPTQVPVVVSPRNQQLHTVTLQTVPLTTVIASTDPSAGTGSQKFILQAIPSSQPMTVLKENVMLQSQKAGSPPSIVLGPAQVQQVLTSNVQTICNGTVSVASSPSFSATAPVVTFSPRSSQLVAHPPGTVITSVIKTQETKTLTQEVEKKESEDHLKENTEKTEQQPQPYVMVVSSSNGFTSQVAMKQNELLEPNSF
CRX, sequence (O43186 whole entry): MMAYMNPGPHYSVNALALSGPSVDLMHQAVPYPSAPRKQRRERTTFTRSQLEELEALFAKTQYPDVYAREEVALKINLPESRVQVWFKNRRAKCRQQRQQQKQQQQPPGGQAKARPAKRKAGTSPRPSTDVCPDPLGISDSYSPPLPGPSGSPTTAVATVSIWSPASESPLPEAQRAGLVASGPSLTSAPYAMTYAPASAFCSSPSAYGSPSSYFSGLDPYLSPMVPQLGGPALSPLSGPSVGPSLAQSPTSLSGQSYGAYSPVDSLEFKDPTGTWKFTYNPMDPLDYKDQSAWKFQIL
HSF1, sequence (Q00613 whole entry): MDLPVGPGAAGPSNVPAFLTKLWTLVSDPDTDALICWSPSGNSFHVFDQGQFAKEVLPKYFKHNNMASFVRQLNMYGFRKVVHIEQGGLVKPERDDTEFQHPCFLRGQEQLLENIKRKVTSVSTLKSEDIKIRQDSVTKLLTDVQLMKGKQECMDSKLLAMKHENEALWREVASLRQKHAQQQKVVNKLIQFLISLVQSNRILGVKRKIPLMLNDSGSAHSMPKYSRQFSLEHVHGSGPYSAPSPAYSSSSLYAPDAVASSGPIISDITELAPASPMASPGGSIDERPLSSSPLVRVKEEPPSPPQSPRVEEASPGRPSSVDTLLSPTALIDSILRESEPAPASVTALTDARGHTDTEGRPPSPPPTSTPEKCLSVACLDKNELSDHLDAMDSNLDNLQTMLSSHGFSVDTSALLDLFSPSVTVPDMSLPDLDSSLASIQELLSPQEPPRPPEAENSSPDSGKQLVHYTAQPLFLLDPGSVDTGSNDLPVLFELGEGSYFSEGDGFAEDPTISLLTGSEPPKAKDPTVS
ETV5, sequence (P41161 whole entry): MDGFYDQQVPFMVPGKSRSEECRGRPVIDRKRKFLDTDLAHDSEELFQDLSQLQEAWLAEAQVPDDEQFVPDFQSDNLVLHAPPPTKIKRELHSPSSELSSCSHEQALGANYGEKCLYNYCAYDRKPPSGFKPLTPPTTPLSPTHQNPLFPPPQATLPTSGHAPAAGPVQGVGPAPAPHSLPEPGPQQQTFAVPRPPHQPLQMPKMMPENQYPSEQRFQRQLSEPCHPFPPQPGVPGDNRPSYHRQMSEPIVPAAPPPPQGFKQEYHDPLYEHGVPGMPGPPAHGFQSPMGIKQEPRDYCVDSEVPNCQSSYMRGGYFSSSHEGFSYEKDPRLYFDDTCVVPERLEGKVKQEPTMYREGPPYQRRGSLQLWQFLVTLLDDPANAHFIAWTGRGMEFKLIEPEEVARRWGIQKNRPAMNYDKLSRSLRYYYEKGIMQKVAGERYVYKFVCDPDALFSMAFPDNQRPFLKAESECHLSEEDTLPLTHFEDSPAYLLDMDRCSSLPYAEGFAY

With TAACTC, the binding signal in test [1] was 1.3 fold enrichment (6-mer frequency, TF over GST control); in test [2], 1.22 fold enrichment (6-mer frequency, TF over GST control); in [3], 1.23 fold enrichment (6-mer frequency, TF over GST control); in [4], 1.11 fold enrichment (6-mer frequency, TF over GST control); in test [5], 1.29 fold enrichment (6-mer frequency, TF over GST control); in [6], 1.16 fold enrichment (6-mer frequency, TF over GST control). Also, the binding signal in [7] is 1.18 fold enrichment (6-mer frequency, TF over GST control); in test [8] it was 1.21 fold enrichment (6-mer frequency, TF over GST control); in [9], 1.18 fold enrichment (6-mer frequency, TF over GST control); in [10] it was 1.1 fold enrichment (6-mer frequency, TF over GST control); in test [11], 1.21 fold enrichment (6-mer frequency, TF over GST control); in [12] it was 1.34 fold enrichment (6-mer frequency, TF over GST control). The binding signal in test [13] is 1.25 fold enrichment (6-mer frequency, TF over GST control); in [14] it was 1.29 fold enrichment (6-mer frequency, TF over GST control); in [15] it was 1.34 fold enrichment (6-mer frequency, TF over GST control); in test [16] it was 1.58 fold enrichment (6-mer frequency, TF over GST control); in test [17], 1.23 fold enrichment (6-mer frequency, TF over GST control).
